# Results reported in PubChem BioAssay (EPA / NIEHS).
# Where “and” joins values, the source holds several entries; their conditions need not be identical. Equal entries are not always repeated. Calls of active or inactive are those of the source. Rule for the calls: active = hit-call score of the fitted dose curve at least 0.9, where 1 is the maximum; inactive = score below 0.9.
# Tests used:
# [1] = biological target: Transcription factor E2F1 (Homo sapiens) (UniProt Q01094); assay: ATG_E2F_CIS: Attagene CIS-FACTORIAL HepG2 Assay for human E2F Transcription Factor 1 (AID 2282935); conditions: HepG2 Attagene cis-reporter, E2F reporter RNA transcripts; actives raise or lower the signal
# Chain of Transcription factor E2F1 (Homo sapiens) (Q01094 whole entry, looked up): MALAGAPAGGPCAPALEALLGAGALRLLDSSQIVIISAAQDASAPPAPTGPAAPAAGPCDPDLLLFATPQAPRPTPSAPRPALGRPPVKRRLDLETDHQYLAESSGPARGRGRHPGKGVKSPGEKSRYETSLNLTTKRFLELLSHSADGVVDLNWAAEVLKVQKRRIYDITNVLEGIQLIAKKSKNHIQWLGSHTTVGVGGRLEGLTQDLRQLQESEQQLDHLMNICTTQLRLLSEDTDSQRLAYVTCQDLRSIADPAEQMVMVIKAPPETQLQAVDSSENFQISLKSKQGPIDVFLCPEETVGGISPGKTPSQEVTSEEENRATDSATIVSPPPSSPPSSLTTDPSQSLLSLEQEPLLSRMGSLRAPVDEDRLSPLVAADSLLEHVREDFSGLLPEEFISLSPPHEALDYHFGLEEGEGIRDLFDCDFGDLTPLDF
# In short: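 In this cis-factorial format, endogenous factor activity drives transfected reporters in HepG2; transcripts collected at 24 h are quantified by fluorescence after RT-PCR and capillary separation.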
# [2] = ATG_E_Box_CIS: Attagene CIS-FACTORIAL HepG2 Assay for human Enhancer Box (E-box) (AID 2282936); conditions: HepG2 E-box cis-reporter transcription, actives raise or lower the signal
# In short: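 Measured 24 h post-dosing in HepG2 cells transfected with multiple cis-regulated reporter units, signal being reporter mRNA induction detected by fluorescent RT-PCR with capillary electrophoresis; gain or loss fitted against DMSO.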
# [3] = ATG_M_61_CIS: Attagene CIS-FACTORIAL HepG2 Assay for M61 Transcription Factor (Internal Marker) (AID 2282937); conditions: HepG2 Attagene CIS-FACTORIAL M61 internal marker reporter; actives raise or lower the signal
# In short: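 Readout: fluorescent reporter mRNA fragments resolved by capillary electrophoresis after RT-PCR. Transiently transfected human HepG2 cells carried MRTU constructs reporting endogenous TF activity; 24 h chemical exposure; gain or loss of signal fitted relative to DMSO.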
# [4] = ATG_EGR_CIS: Attagene CIS-FACTORIAL HepG2 Assay for human Early Growth Response 1 (EGR1) (AID 2282938); conditions: HepG2 Attagene CIS-FACTORIAL EGR reporter mRNA; actives raise or lower the signal
# In short: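 Read-out: fluorescent reporter-mRNA fragments resolved by capillary electrophoresis after RT-PCR, 24 h post-dose in transiently transfected HepG2. Endogenous transcription-factor activity reported via cis-element-regulated reporter units; gain or loss fitted relative to DMSO.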
# [5] = ATG_ERE_CIS: Attagene CIS-FACTORIAL HepG2 Assay for Estrogen Response Element (ERE) (AID 2282940); conditions: HepG2 ERE cis-reporter, Attagene RNA transcript; actives raise or lower the signal
# In short: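 Fluorescence of capillary-separated, FAM-labelled reporter cDNA fragments indicates reporter mRNA levels in HepG2 cells exposed to chemicals for 24 h. Transient transfection with cis-regulated units; data fitted in both directions against DMSO.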
# [6] = ATG_Ets_CIS: Attagene CIS-FACTORIAL HepG2 Assay for human Erythroblast Transformation Specific (ETS) (AID 2282941); conditions: HepG2 ETS cis-reporter transcription, actives raise or lower the signal
# In short: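 Endogenous transcription factor activity read as reporter mRNA via RT-PCR and capillary electrophoresis, with gain or loss fitted bidirectionally against DMSO. Human HepG2 liver cells, transiently transfected CIS reporter constructs, 24 h exposure.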
# [7] = biological target: Hepatocyte nuclear factor 3-beta (Homo sapiens) (UniProt Q9Y261); assay: ATG_FoxA2_CIS: Attagene CIS-FACTORIAL HepG2 Assay for human Forkhead box A2 (FOXA2) (AID 2282942); conditions: HepG2 cis-reporter transcription factor activity, 24 h; actives raise or lower the signal
# Chain of Hepatocyte nuclear factor 3-beta (Homo sapiens) (Q9Y261 whole entry, looked up): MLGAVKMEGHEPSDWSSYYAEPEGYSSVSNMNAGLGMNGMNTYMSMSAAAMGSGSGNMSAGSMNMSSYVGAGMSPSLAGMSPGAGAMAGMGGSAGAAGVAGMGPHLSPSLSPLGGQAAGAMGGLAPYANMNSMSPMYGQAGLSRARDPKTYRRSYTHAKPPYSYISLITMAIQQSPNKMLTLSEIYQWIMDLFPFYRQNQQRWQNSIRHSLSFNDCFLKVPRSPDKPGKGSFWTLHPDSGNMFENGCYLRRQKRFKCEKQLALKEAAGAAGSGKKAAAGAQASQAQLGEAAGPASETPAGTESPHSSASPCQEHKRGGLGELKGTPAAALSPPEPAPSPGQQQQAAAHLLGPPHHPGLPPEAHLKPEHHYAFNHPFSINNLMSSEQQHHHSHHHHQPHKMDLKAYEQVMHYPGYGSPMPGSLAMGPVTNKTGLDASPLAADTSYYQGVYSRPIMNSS
# In short: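 Readout: fluorescent reporter transcripts resolved by capillary electrophoresis after RT-PCR. Transiently transfected HepG2, 24 h compound exposure, endogenous TF activity at cis promoter elements. Gain or loss of signal fitted relative to DMSO.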
# [8] = ATG_FoxO_CIS: Attagene CIS-FACTORIAL HepG2 Assay for human Forkhead box O (FoxO) (AID 2282943); conditions: HepG2 Attagene cis-reporter, FoxO element, mRNA; actives raise or lower the signal
# In short: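 24 h chemical exposure, HepG2 with transient cis-MRTU transfection. RNA extraction, oligo(dT) RT, reporter-specific PCR, primer-extension labelling, HpaI digestion, CE fragment analysis; bidirectional fit, DMSO baseline.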
# [9] = ATG_GATA_CIS: Attagene CIS-FACTORIAL HepG2 Assay for human GATA Binding Protein (AID 2282944); conditions: HepG2 GATA cis-element reporter, Attagene multiplex mRNA; actives raise or lower the signal
# In short: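 After transfecting HepG2 cells with multiple cis-regulated reporter units, chemicals are dosed for 24 h; isolated RNA undergoes RT-PCR and fluorescent labeling before capillary electrophoresis, with activity expressed against DMSO.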
# [10] = ATG_GLI_CIS: Attagene CIS-FACTORIAL HepG2 Assay for human Zinc Finger Protein GLI1 (AID 2282945); conditions: HepG2, Attagene cis-factorial reporter mRNA, GLI element; actives raise or lower the signal
# In short: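 HepG2 cells transiently transfected with cis-promoter multiplexed reporter units report endogenous transcription factor activity. After 24 h chemical exposure, reporter mRNA was quantified by RT-PCR, 6-FAM labelling, HpaI digestion and capillary electrophoresis, with bidirectional fitting against DMSO.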
# [11] = ATG_ISRE_CIS: Attagene CIS-FACTORIAL HepG2 Assay for human Interferon Regulatory Factor 1 (IRF1) binding to an Interferon-Stimulated Response Element (ISRE) (AID 2282948); conditions: HepG2 ISRE cis-reporter (Attagene), mRNA transcription readout; actives raise or lower the signal
# In short: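 Endogenous transcription factor activity read as reporter transcript abundance via RT-PCR and capillary electrophoresis. HepG2 cells transiently transfected, 24 h chemical exposure. Gain or loss fitted against DMSO baseline.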
# [12] = ATG_M_06_CIS: Attagene CIS-FACTORIAL HepG2 Assay for M06 Transcription Factor (Internal Marker) (AID 2282950); conditions: HepG2 Attagene CIS-FACTORIAL M06 internal marker reporter; actives raise or lower the signal
# In short: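 HepG2 liver cells, 24 h exposure. Reporter transcripts from transfected cis-element constructs quantified by RT-PCR/capillary electrophoresis fluorescence. Bidirectional curve fit against DMSO.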
# [13] = biological target: Hypoxia-inducible factor 1-alpha (Homo sapiens) (UniProt Q16665); assay: ATG_HIF1a_CIS: Attagene CIS-FACTORIAL HepG2 Assay for human Hypoxia Inducible Factor 1 (HIF1A) (AID 2282951); conditions: HepG2 Attagene cis-factorial HIF1a reporter transcription; actives raise or lower the signal
# Chain of Hypoxia-inducible factor 1-alpha (Homo sapiens) (Q16665 whole entry, looked up): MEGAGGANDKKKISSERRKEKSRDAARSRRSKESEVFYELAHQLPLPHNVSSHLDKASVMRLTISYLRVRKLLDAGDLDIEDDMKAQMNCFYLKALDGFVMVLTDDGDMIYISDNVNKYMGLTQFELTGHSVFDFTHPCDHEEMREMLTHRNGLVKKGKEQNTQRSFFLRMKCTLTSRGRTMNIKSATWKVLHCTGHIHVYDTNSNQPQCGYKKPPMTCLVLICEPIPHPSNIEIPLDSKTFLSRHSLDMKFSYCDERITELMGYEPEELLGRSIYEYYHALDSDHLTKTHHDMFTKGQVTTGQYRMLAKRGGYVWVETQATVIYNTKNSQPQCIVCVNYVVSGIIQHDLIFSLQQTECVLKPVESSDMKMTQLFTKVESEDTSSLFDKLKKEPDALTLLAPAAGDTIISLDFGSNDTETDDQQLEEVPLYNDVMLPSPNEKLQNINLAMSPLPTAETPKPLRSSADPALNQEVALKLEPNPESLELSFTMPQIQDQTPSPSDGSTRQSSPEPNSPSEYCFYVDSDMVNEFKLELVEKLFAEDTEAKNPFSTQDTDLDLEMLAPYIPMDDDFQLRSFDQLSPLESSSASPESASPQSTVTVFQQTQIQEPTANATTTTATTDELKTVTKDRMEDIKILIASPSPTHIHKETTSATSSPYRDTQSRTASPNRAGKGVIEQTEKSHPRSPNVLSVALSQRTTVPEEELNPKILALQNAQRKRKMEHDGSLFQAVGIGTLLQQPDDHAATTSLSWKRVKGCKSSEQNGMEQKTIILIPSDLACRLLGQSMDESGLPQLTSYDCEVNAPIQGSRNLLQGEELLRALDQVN
# In short: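 RT-PCR/capillary electrophoresis fluorescence readout of reporter transcripts from endogenous-TF-driven cis elements in transfected HepG2 cells, 24 h exposure; activity fitted in both directions against DMSO controls.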
# [14] = biological target: Hepatocyte nuclear factor 6 (Homo sapiens) (UniProt Q9UBC0); assay: ATG_HNF6_CIS: Attagene CIS-FACTORIAL HepG2 Assay for human Hepatocyte Nuclear Factor 6 (HNF6) (AID 2282952); conditions: HepG2 Attagene cis-factorial HNF6 reporter transcription; actives raise or lower the signal
# Chain of Hepatocyte nuclear factor 6 (Homo sapiens) (Q9UBC0 whole entry, looked up, the tested form may be a part): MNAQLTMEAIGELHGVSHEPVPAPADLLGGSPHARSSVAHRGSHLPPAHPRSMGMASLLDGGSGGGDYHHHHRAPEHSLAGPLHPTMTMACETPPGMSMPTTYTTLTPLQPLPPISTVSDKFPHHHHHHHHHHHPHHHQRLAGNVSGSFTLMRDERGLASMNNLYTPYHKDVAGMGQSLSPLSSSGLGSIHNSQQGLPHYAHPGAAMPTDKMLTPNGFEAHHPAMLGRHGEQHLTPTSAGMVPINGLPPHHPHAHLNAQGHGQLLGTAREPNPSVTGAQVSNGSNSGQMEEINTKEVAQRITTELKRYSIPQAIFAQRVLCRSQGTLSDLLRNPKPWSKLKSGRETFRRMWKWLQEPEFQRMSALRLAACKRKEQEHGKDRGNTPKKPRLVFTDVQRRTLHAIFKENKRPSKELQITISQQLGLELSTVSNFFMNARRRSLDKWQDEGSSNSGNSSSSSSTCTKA
# In short: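 First, HepG2 cells were transfected with the multiplexed cis reporter library and dosed with chemical for 24 h. Next, RNA was reverse-transcribed, PCR-amplified and fluorescently labelled. Finally, HpaI-digested fragments were read by capillary electrophoresis.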
# [15] = biological target: Heat shock factor protein 1 (Homo sapiens) (UniProt Q00613); assay: ATG_HSE_CIS: Attagene CIS-FACTORIAL HepG2 Assay for human Heat Shock Transcription Factor 1 (HSE) (AID 2282953); conditions: HepG2 HSE cis-reporter, Attagene RNA transcription; actives raise or lower the signal
# Chain of Heat shock factor protein 1 (Homo sapiens) (Q00613 whole entry, looked up, the tested form may be a part): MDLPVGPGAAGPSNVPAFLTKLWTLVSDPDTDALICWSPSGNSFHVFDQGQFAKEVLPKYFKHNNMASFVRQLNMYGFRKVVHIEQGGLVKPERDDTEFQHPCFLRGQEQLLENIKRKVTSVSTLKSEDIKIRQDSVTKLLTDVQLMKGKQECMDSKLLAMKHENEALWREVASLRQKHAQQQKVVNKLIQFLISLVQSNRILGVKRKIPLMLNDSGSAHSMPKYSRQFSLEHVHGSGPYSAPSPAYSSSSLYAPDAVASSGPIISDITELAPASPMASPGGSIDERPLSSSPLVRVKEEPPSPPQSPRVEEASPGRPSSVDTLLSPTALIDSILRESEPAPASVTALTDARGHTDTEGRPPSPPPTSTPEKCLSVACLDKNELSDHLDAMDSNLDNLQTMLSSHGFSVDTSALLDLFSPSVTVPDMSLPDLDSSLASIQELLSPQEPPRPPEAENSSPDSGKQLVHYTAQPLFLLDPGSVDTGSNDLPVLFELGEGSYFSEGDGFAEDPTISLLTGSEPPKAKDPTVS
# In short: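 Endogenous transcription factor activity captured via cis-promoter reporter units transfected into HepG2; treatment lasted 24 h. Fluorescence intensity of reporter fragments analysed with bidirectional curve fitting, DMSO baseline.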
# [16] = ATG_MRE_CIS: Attagene CIS-FACTORIAL HepG2 Assay for human Metal Responsive Element (MRE) (AID 2282954); conditions: HepG2 MRE cis-reporter transcription, Attagene multiplex; actives raise or lower the signal
# In short: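 Readout: capillary electrophoresis of 6-FAM-labelled, HpaI-digested RT-PCR reporter products. System: HepG2 cells carrying transient multiplexed cis reporters, dosed 24 h. Analysis: bidirectional fit, DMSO baseline.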
# [17] = biological target: Bile acid receptor (Homo sapiens) (UniProt Q96RI1); assay: ATG_IR1_CIS: Attagene CIS-FACTORIAL HepG2 Assay for human Nuclear Receptor Subfamily 1 Group H Member 4 (NR1H4), IR1 submotif (AID 2282946); conditions: IR1 reporter transcription, actives raise or lower the signal
# Chain of Bile acid receptor (Homo sapiens) (Q96RI1 whole entry, looked up): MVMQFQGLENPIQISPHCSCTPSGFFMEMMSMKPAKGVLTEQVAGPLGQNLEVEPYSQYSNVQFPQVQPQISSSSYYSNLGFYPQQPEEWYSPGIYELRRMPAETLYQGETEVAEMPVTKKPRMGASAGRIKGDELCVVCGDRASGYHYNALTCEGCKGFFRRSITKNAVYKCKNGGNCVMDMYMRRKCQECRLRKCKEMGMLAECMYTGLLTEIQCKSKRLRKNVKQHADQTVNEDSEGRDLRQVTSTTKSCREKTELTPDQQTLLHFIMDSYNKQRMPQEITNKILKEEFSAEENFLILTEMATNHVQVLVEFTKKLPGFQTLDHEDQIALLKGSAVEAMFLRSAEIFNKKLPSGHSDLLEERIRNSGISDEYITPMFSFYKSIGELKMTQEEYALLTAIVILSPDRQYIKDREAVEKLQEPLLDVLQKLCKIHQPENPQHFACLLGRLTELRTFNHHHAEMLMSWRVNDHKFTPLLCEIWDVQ
# In short: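 Readout: reporter transcript levels by RT-PCR with fluorescent capillary electrophoresis, from HepG2 cells transiently transfected with multiplexed cis-regulated reporters and dosed 24 h. Gain- or loss-of-signal fitted versus DMSO negative control.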
# [18] = ATG_M_32_CIS: Attagene CIS-FACTORIAL HepG2 Assay for M32 Transcription Factor (Internal Marker) (AID 2282949); conditions: HepG2 Attagene cis-factorial M32 reporter, mRNA; actives raise or lower the signal;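 note: background control marker of the multiplexed CIS panel rather than a real target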
# In short: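 Transient MRTU transfection of HepG2; 24 h compound treatment; TriZol RNA, oligo(dT) RT, reporter PCR, 6-FAM primer extension, HpaI cut, CE. Gain/loss of signal vs DMSO.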
# [19] = ATG_GRE_CIS: Attagene CIS-FACTORIAL HepG2 Assay for human Glucocorticoid Response Elements (GRE) (AID 2282947); conditions: HepG2 GRE cis-reporter, Attagene multiplex mRNA; actives raise or lower the signal
# In short: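 HepG2, transient cis-reporter transfection, 24 h. Reporter mRNA: RT-PCR then CE, fluorescence. Fit both directions vs DMSO.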
smiles,measurement,setting,value
COC(=O)CCCCC(=O)OC,outcome,[1],inactive
same,outcome,[2],inactive
same,outcome,[3],inactive
same,outcome,[4],inactive
same,outcome,[5],inactive
same,outcome,[6],inactive
same,outcome,[7],inactive
same,outcome,[8],inactive
same,outcome,[9],inactive
same,outcome,[10],inactive
same,outcome,[11],inactive
same,outcome,[12],inactive
same,outcome,[13],inactive
same,outcome,[14],inactive
same,outcome,[15],inactive
same,outcome,[16],inactive
Cc1ccc(S(=O)(=O)O)c(C)c1,outcome,[1],inactive
same,outcome,[2],inactive
same,outcome,[3],inactive
same,outcome,[4],inactive
same,outcome,[5],inactive
same,outcome,[6],inactive
same,outcome,[8],inactive
same,outcome,[9],inactive
same,outcome,[10],inactive
same,outcome,[12],inactive
same,outcome,[13],inactive
same,outcome,[14],inactive
same,outcome,[15],inactive
same,outcome,[16],inactive
C=C(C)C(=O)OCCC(F)(F)C(F)(F)C(F)(F)C(F)(F)C(F)(F)C(F)(F)F,outcome,[1],inactive
same,outcome,[2],inactive
same,outcome,[3],inactive
same,outcome,[4],inactive
same,AC50,[5],57.4 µM (active) and 150 µM (active)
same,outcome,[6],inactive
same,outcome,[7],inactive
same,outcome,[8],inactive
same,outcome,[9],inactive
same,outcome,[10],inactive
same,outcome,[17],inactive
same,outcome,[18],inactive
same,outcome,[12],inactive
same,outcome,[13],inactive
same,outcome,[14],inactive
same,outcome,[15],inactive
same,outcome,[16],inactive
CCCCC(CC)COC(=O)CCCCC(=O)OCC(CC)CCCC (stereo not drawn),outcome,[1],inactive
same,outcome,[2],inactive
same,outcome,[3],inactive
same,outcome,[4],inactive
same,outcome,[5],inactive
same,outcome,[6],inactive
same,outcome,[7],inactive
same,outcome,[8],inactive
same,outcome,[9],inactive
same,outcome,[10],inactive
same,outcome,[17],inactive
same,outcome,[11],inactive
same,outcome,[12],inactive
same,outcome,[13],inactive
same,outcome,[14],inactive
same,outcome,[15],inactive
same,outcome,[16],inactive
CCc1ccc(CCOc2ccc(CC3SC(=O)NC3=O)cc2)nc1 (stereo not drawn),outcome,[1],inactive
same,outcome,[2],inactive
same,outcome,[3],inactive
same,outcome,[4],inactive
same,AC50,[5],19.8 µM (active) and 41.4 µM (active)
same,outcome,[6],inactive
same,outcome,[8],inactive
same,outcome,[9],inactive
same,outcome,[10],inactive
same,outcome,[19],inactive
same,outcome,[18],inactive
same,outcome,[12],inactive
same,outcome,[13],inactive
same,outcome,[14],inactive
same,outcome,[15],inactive
same,outcome,[16],inactive
CC(O)C(=O)O (stereo not drawn),outcome,[1],inactive
same,outcome,[2],inactive
same,outcome,[3],inactive
same,outcome,[4],inactive
same,outcome,[5],inactive
same,outcome,[6],inactive
same,outcome,[8],inactive
same,outcome,[9],inactive
same,outcome,[10],inactive
same,outcome,[17],inactive
same,outcome,[11],inactive
same,outcome,[12],inactive
same,outcome,[13],inactive
same,outcome,[14],inactive
same,outcome,[15],inactive
same,outcome,[16],inactive
CCCCCCCC(=O)O,outcome,[1],inactive
same,outcome,[2],inactive
same,outcome,[3],inactive
same,outcome,[4],inactive
same,outcome,[5],inactive
same,outcome,[6],inactive
same,outcome,[8],inactive
same,outcome,[9],inactive
same,outcome,[10],inactive
same,outcome,[11],inactive
same,outcome,[12],inactive
same,outcome,[13],inactive
same,outcome,[14],inactive
same,outcome,[15],inactive
same,outcome,[16],inactive
CCN(CC)CCNc1ccc(CNC=O)c2sc3ccc(OC)cc3c(=O)c12,outcome,[1],inactive
same,outcome,[2],inactive
same,outcome,[3],inactive
same,outcome,[4],inactive
same,AC50,[5],722 nM (active)
same,AC50,[6],1420 nM (active)
same,outcome,[7],inactive
same,outcome,[8],inactive
same,outcome,[9],inactive
same,outcome,[10],inactive
same,AC50,[17],1190 nM (active)
same,AC50,[19],1850 nM (active)
same,outcome,[12],inactive
same,AC50,[13],515 nM (active)
same,AC50,[14],947 nM (active)
same,AC50,[15],1850 nM (active)
same,outcome,[16],inactive
